# Assay results from PubChem BioAssay AID1211 (NMMLSC, 2008).
# The source made the active and inactive calls. How the calls were made is not given here.
# Molecular target: Estrogen receptor (Homo sapiens) (UniProt P03372)
# Assay: ERalpha ligand binders by competition, primary screen, cell-based, Cos7 ERalpha-GFP, flow cytometry (AID 1211);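 further: 0% = DMSO vehicle wells and 100% = no E2-Alexa633 signal left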
# Conditions: fluorescent ligand competition, stronger effect = higher value
# Chain of Estrogen receptor (Homo sapiens) (P03372 whole entry, looked up): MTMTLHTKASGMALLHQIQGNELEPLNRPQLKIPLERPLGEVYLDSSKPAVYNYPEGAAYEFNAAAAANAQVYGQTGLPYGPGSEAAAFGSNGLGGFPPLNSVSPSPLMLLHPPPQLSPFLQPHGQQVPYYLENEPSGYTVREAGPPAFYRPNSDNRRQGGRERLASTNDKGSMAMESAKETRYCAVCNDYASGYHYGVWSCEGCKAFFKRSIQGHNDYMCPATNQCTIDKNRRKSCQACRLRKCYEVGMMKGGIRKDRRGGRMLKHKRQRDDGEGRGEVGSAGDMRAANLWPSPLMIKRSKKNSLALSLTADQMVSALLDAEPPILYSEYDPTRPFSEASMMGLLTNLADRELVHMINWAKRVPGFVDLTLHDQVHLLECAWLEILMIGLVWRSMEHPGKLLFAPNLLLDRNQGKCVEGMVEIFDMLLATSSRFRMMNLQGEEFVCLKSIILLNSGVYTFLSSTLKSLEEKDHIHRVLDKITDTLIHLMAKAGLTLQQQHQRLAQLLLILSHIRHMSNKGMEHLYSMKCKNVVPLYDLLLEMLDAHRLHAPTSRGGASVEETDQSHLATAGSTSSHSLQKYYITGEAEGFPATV
SMILES,inhibition of ligand binding (at 10 µM),"inhibition of ligand binding (binding inhibition, at 0.1 µM) [%]"
O=c1[nH]cnc2c1sc1nc3c(c(-c4ccc(Cl)cc4)c12)CCC3,41% (inactive),9
Nc1ccc2nc(-c3ccc(N)c(Cl)c3)[nH]c2c1,31% (inactive),12
CCOC(=O)c1c(N)sc2c1CC(C)(C)NC2(C)C,8% (inactive),
Nc1ccc(-c2nc3c(Cl)c(N)ccc3[nH]2)cc1,14% (inactive),
CSC(=O)CNC1(Cc2ccc(O)cc2)CCCCC1,11% (inactive),
Cc1ccnc(NS(=O)(=O)c2ccc(NC(=O)c3cc(-c4ccc(Br)cc4)nc4ccccc34)cc2)n1,49% (inactive),47
CCOc1cc2c(c([N+](=O)[O-])c1)NC(c1ccccc1)C1CC=CC21 (stereo not given),12% (inactive),
CC1CCC2(C)c3[nH]c4ccccc4c3CCN2C1=O (stereo not given),0% (inactive),
CCNC(=O)c1ccc2c(c1)C1C3CCC(C3)C1C(c1ccccc1)N2 (stereo not given),66% (active),
COc1ccc(-c2nnc(-c3cc4c(ccc5ccccc54)oc3=O)o2)cc1,58% (inactive),35
CCOC(=O)c1ccc2c(c1)C1C=CCC1C(C(=O)O)N2 (stereo not given),51% (inactive),
Cc1nnc(Oc2ccccc2F)c2ccccc12,36% (inactive),57
CCOc1cc2c(cc1OCC)C(C1CCCCC1)NCC2 (stereo not given),1% (inactive),
CCn1c(SCC(=O)Nc2cccc(F)c2)nnc1-c1cc2cc(Br)ccc2o1,26% (inactive),35
C=CCn1c(=O)c(C#N)cc2c(=O)n3ccccc3nc21,38% (inactive),42
O=C(Oc1cccc(-c2cnc3ccccc3n2)c1)c1ccco1,12% (inactive),
COc1cc(C2C(C#N)=C(N)Oc3cc(C)oc(=O)c32)cc2c1OCO2 (stereo not given),9% (inactive),
Cn1c(SCC(=O)Nc2sccc2C#N)nnc1-c1ccccc1,17% (inactive),24
CC(C)C1CC(CCNCc2ccc3c(c2)OCO3)(c2ccccc2)CCO1 (stereo not given),26% (inactive),
Oc1ccc(-c2[nH]nc(-c3ccccc3)c2-c2nc3ccccc3[nH]2)cc1,33% (inactive),
Cc1ccc(C(=O)ONc2ccc(N=NC(=O)c3ccccc3O)cc2)cc1,39% (inactive),37

SMILES,inhibition of ligand binding (at 10 µM),"inhibition of ligand binding (binding inhibition, at 0.1 µM) [%]"
COc1ccc(NS(=O)(=O)c2ccc3c(c2)[C@H]2C=CC[C@H]2[C@@H](c2ccc(F)cc2)N3)cc1,14% (inactive),
Oc1ccc2c(c1)c1c3n2CCNC3CCC1 (stereo not given),0% (inactive),
O=C1NCCCC2c3cc(O)c4ccccc4c3OC12N1CCCCC1 (stereo not given),25% (inactive),23
COc1ccccc1-c1nnc2sc(-c3cnccn3)nn12,52% (inactive),3
c1ccc(Cc2nnc3sc(-c4ccco4)nn23)cc1,34% (inactive),12
COc1cc(/C=N/N2CCN(C3c4ccccc4-c4ccccc43)CC2)cc(OC)c1O,0% (inactive),
COc1ccc(/C=N/NC(=O)c2nc(-c3ccccc3)n(-c3ccccc3)n2)c(O)c1,41% (inactive),52
COc1ccc(/C=N/NC(=O)c2nc(-c3ccccc3)cc(-c3ccccc3)n2)cc1O,56% (active),97
COc1ccc(C2CC(c3cccs3)=NN2c2ccc(C=O)cc2)cc1 (stereo not given),58% (inactive),38
COc1ccccc1C(=O)Nc1nc(-c2cccs2)c(NC(C)=O)s1,29% (inactive),25
Cc1nn(-c2ccccc2)c(/N=C/c2ccc(O)cc2)c1-c1ccccc1,77% (active),50
Cc1csc(C(C#N)C(=O)c2ccncc2)n1 (stereo not given),33% (inactive),
O=c1nc2s/c(=C\c3ccco3)c(=O)n2nc1Cc1ccc(F)cc1,32% (inactive),61
Nc1nc(N)c2sc3nc4c(cc3c2n1)CCC4,17% (inactive),
O=C(O)c1ccc2c(c1)C1C=CCC1C(c1cccc([N+](=O)[O-])c1)N2 (stereo not given),72% (active),
COc1cccc(-c2[nH]nc3c2C(c2ccoc2)C(C#N)=C(N)O3)c1 (stereo not given),23% (inactive),
COc1cc(NC(=O)COc2ccc(-n3cnnn3)cc2)c(OC)cc1Cl,58% (inactive),41
CCOc1ccc(CC2S/C(=N/c3ccccn3)NC2=O)cc1 (stereo not given),8% (inactive),2
Oc1ccc(-c2nnc(-c3ccccc3)c(-c3ccccc3)n2)cc1,47% (inactive),51
Cc1cc(C(=O)O)ccc1-n1c(C)ccc1C,43% (inactive),58
CCn1c(SCC(=O)N2CCOCC2)nc2oc3c(Cl)cc(Cl)cc3c(=O)c2c1=O,22% (inactive),5
